Active and inactive are the calls of the source. The calls were made as follows: active = hit-call score of the fitted dose curve at least 0.9, where 1 is the maximum; inactive = score below 0.9.
Target: Retinoic acid receptor alpha (Homo sapiens) (UniProt P10276)
Test: ATG_DR5_RAR_CIS: Attagene CIS-FACTORIAL HepG2 Assay for human Retinoic Acid Receptor Alpha (RARE), DR5 submotif (AID 2282934)
Details: HepG2 Attagene cis-factorial RARE DR5 reporter, mRNA; actives raise or lower the signal
Method in brief: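 HepG2 cells transiently transfected with multiplexed reporter units; DR5 cis-element drives reporter through endogenous transcription factors. After 24 h dosing, reporter mRNA quantified by RT-PCR, fluorescent labeling, HpaI digestion and capillary electrophoresis; bidirectional fitting versus DMSO.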

Retinoic acid receptor alpha (Homo sapiens), sequence (P10276 whole entry, looked up): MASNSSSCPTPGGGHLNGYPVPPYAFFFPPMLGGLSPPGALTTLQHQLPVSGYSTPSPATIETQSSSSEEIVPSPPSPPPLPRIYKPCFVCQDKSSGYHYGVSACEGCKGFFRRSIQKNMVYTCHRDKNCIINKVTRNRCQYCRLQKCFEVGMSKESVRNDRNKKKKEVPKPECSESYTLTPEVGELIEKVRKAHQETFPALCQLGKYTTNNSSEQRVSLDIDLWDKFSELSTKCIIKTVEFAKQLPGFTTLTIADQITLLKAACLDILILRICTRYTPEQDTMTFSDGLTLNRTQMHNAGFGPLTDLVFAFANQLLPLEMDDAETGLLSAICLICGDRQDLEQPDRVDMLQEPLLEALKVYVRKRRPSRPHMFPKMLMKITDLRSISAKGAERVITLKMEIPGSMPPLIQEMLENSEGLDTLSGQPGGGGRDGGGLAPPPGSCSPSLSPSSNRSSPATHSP

Compound	outcome
COC(=O)c1cccc(C(=O)OC)c1	inactive
NNC(=O)OCc1ccccc1	inactive
C=C(C)C(N)=O	inactive
CC1=CC[C@@H]2C[C@H]1C2(C)C	inactive
CCCCCCCCOC(=O)c1ccc(O)cc1	inactive
CCOC(=O)C(=O)OCC	inactive
CC1(C)CC(N)CC(C)(CN)C1 (stereo not given)	inactive
CCCCOCCOCCO	inactive
CCn1cc(C(=O)O)c(=O)c2ccc(C)nc21	inactive
CC/C=C\CCOC(=O)C(C)C	inactive
CC(=O)OCC=C(C)CCC=C(C)CCC=C(C)C	inactive
CC(=O)C1C(=O)C=C(C)OC1=O (stereo not given)	inactive
CCCCCc1cccc(=O)o1	inactive

Target: Transcription factor E2F1 (Homo sapiens) (UniProt Q01094)
Sequence (Q01094 whole entry, looked up): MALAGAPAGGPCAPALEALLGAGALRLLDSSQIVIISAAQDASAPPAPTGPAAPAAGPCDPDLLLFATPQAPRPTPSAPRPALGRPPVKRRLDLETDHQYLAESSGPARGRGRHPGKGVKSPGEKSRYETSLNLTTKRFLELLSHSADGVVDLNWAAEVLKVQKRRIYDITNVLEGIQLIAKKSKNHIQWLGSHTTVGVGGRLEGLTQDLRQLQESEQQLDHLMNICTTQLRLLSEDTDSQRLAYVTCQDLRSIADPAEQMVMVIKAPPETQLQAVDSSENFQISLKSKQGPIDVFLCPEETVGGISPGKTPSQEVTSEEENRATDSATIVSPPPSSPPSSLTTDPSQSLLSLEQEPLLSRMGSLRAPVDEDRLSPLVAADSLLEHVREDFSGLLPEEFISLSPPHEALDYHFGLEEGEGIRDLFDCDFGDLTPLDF
Test: ATG_E2F_CIS: Attagene CIS-FACTORIAL HepG2 Assay for human E2F Transcription Factor 1 (AID 2282935)
Details: HepG2 Attagene cis-reporter, E2F reporter RNA transcripts; actives raise or lower the signal
Method in brief: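 Endogenous E2F1 activity read through cis-promoter reporter units transfected into HepG2. After 24 h compound treatment, reporter mRNA measured by RT-PCR, HpaI digestion and capillary electrophoresis. Bidirectional fit versus DMSO.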

Compound	outcome	AC50
C1=COCCC1	inactive	
NC(=O)c1cccnc1	inactive	
COC(=O)c1cccc(C(=O)OC)c1	inactive	
CC(C)(O)CCc1ccccc1	inactive	
NNC(=O)OCc1ccccc1	inactive	
CC(CO)c1ccccc1 (stereo not given)	inactive	
CCCCCC1CCC(=O)O1 (stereo not given)	inactive	
c1ccc2scnc2c1	inactive	
C=C1CC/C=C(\C)CC[C@@H]2[C@@H]1CC2(C)C	inactive	
CC/C=C\CCOC(C)OCC (stereo not given)	inactive	
C=C(C)C(N)=O	inactive	
CC1=CC[C@@H]2C[C@H]1C2(C)C	inactive	
CC(C)(C)c1ccc(S)cc1	inactive	
CCOC(=O)C(=O)OCC	inactive	
C1CCCNCC1	inactive	
CCCCCCC(C)O (stereo not given)	inactive	
CN1CCc2cccc3c2[C@H]1Cc1ccc(O)c(O)c1-3	inactive	
CCn1cc(C(=O)O)c(=O)c2ccc(C)nc21	inactive	
C=CC(=O)OCC(CO)(COC(=O)C=C)COC(=O)C=C		27 µM (active)
CC/C=C\CCOC(=O)C(C)C	inactive	
NC(N)=S	inactive	
CC(=O)C1C(=O)C=C(C)OC1=O (stereo not given)	inactive	
CC(C)CCOC(=O)CC(C)C	inactive	
CC(C)=CC(=O)O	inactive	
CCCCCc1cccc(=O)o1	inactive	
CCO[Si](CCC#N)(OCC)OCC	inactive	
CC(C)COC(=O)c1ccccc1O	inactive	
O=C1CCC(=O)N1	inactive	

Tested on: not listed separately
Test: ATG_E_Box_CIS: Attagene CIS-FACTORIAL HepG2 Assay for human Enhancer Box (E-box) (AID 2282936)
Details: HepG2 E-box cis-reporter transcription, actives raise or lower the signal
Method in brief: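 HepG2 cells transiently transfected with multiplexed cis-element reporter units, dosed 24 h; reporter mRNA quantified by RT-PCR, 6-FAM labelling, HpaI digestion and capillary electrophoresis. E-box (USF1) signal fitted bidirectionally vs DMSO.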

Compound	outcome	AC50
C1=COCCC1	inactive	
NC(=O)c1cccnc1	inactive	
COC(=O)c1cccc(C(=O)OC)c1	inactive	
CC(C)(O)CCc1ccccc1	inactive	
NNC(=O)OCc1ccccc1	inactive	
CC(CO)c1ccccc1 (stereo not given)	inactive	
CCCCCC1CCC(=O)O1 (stereo not given)	inactive	
c1ccc2scnc2c1	inactive	
C=C1CC/C=C(\C)CC[C@@H]2[C@@H]1CC2(C)C		94.9 µM (active)
CC/C=C\CCOC(C)OCC (stereo not given)	inactive	
C=C(C)C(N)=O	inactive	
CC1=CC[C@@H]2C[C@H]1C2(C)C	inactive	
CCCCCCCCOC(=O)c1ccc(O)cc1	inactive	
CC(C)(C)c1ccc(S)cc1	inactive	
CCOC(=O)C(=O)OCC	inactive	
C1CCCNCC1	inactive	
CCCCCCC(C)O (stereo not given)	inactive	

Compound	outcome	AC50
CC1(C)CC(N)CC(C)(CN)C1 (stereo not given)	inactive	
CN1CCc2cccc3c2[C@H]1Cc1ccc(O)c(O)c1-3		2.76 µM (active)
CCCCOCCOCCO	inactive	
CCn1cc(C(=O)O)c(=O)c2ccc(C)nc21	inactive	
C=CC(=O)OCC(CO)(COC(=O)C=C)COC(=O)C=C		22.2 µM (active)
CC/C=C\CCOC(=O)C(C)C	inactive	
Nc1ccn([C@H]2CC[C@@H](CO)O2)c(=O)n1	inactive	
CC(=O)OCC=C(C)CCC=C(C)CCC=C(C)C	inactive	
NC(N)=S	inactive	
CC(=O)C1C(=O)C=C(C)OC1=O (stereo not given)	inactive	
CC(C)CCOC(=O)CC(C)C	inactive	
CC(C)=CC(=O)O	inactive	
CCCCCc1cccc(=O)o1	inactive	
CCO[Si](CCC#N)(OCC)OCC	inactive	
CC(C)COC(=O)c1ccccc1O	inactive	
O=C(C=Cc1ccccc1)OCCCc1ccccc1	inactive	
O=C1CCC(=O)N1	inactive	

Source: PubChem BioAssay (EPA / NIEHS)
